# Compound activity from PubChem.
# KB-3-1 tox: KB-3-1 parental cell cytotoxicity; Potency, µM (doses to about 46.1 µM), actives largely listed as cytotoxic; KB-3-1 viability, CellTiter-Glo ATP luminescence, 72 h; 1.4% of 400,000 active; also: % is scaled to controls: 0 for no effect and ±100 for the full control effect; nearly all actives have a fitted effect of over 60% in size
#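 Using CellTiter-Glo luminescence, growth of non-resistant KB-3-1 adenocarcinoma cells is assessed 72 h after pin-tool compound addition at 37 °C. Normalized responses across the concentration series yield fitted curves.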
# MCF10A rerep: induces DNA re-replication in MCF 10a normal breast cells | MCF 10A DNA re-replication, Hoechst nuclear intensity, 48 h | Potency, µM (series often up to 46.1 µM), without a hit: at the top dose activity, positive = re-replication, actives largely listed as activators | 2.9% of 350,000 active; also: % of control where 0% means no effect; nearly all actives have a fitted effect of over 50% in size
# SW480 rereplic: DNA re-replication induction in SW480 cells. SW480 DNA re-replication, Hoechst DNA content imaging, 48 h. Potency, µM (top dose mostly 46.1 µM), inactives show at the top dose re-replication activation, hits mostly activators. 1.8% of 340,000 active. AID 624297; also: % of control where 0% means no effect; nearly all actives have a fitted effect of over 55% in size
#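 250 cells/well; 23 nL cpd via pin tool; 48 hr, 37 C, 5% CO2; Hoechst 40 min; imager read of total nuclear intensity, ex 405/em 500-530 nm.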
# KB-V1 MDR tox: KB-V1 MDR subline cytotoxicity. KB-V1 MDR cells viability, CellTiter-Glo, 72 h. Potency, µM (highest dose often 46.1 µM), most hits filed as cytotoxic. 3.4% of 400,000 active. AID 1347076; also: % is scaled to controls: 0 for no effect and ±100 for the full control effect; nearly all actives have a fitted effect of over 60% in size
#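 KB-V1 MDR subline cells in DMEM (phenol-red free, 10% FBS) exposed to compounds in qHTS concentration series for 72 h at 37 degrees C. Viability read by CellTiter-Glo luminescence; concentration-effect curves fitted after normalization and correction.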
# 12-LOX inh: inhibitors of human 12S-lipoxygenase ALOX12; Potency, µM (doses to about 108 µM), without a hit: top-dose activity change, negative = inhibition, actives largely listed as inhibitors; P18054; 1.1% of 580,000 active; purified 12hLO, xylenol orange hydroperoxide absorbance; also: % is scaled to controls: 0 for no effect and ±100 for the full control effect
# Target sequence (P18054 whole entry, looked up): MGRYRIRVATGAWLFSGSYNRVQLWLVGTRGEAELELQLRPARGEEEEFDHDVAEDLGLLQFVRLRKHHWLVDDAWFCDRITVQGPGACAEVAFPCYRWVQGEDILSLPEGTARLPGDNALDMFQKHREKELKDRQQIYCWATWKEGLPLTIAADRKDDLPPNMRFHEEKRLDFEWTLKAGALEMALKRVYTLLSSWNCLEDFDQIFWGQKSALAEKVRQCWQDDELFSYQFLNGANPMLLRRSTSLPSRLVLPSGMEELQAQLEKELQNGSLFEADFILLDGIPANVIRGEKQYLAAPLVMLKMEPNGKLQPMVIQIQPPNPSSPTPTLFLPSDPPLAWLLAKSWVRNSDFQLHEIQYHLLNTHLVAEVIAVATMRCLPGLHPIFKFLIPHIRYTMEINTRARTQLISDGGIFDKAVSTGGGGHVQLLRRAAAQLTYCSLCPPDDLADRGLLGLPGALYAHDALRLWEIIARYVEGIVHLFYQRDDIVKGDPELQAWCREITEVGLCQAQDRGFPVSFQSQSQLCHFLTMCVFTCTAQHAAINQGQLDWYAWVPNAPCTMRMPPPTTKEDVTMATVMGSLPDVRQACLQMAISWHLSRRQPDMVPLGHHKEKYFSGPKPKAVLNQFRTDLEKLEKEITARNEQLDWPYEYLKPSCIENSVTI
#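 Hydroperoxide product was detected by ferrous iron/xylenol orange as the 573 to 405 nm absorbance ratio. Arachidonic acid at 40 uM (final) was turned over for 30 min at room temperature by 150 nM human 12hLO, pH 7.0 Hepes buffer, after 15 min compound preincubation.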
# PINK1 expr mod: changes PINK1 expression; 0.2% of 410,000 active; Potency, µM (series often up to 76.6 µM), inactives show at the top dose activation (PINK1 increase), actives largely listed as activators; PINK1 immunofluorescence, high-content cytometry, 24 h; active = well fitted activation curve with a large enough effect; inconclusive = small, poorly fitted or top-dose-only effect; cell line not stated here; also: % of control where 0% means no effect; nearly all actives have a fitted effect of over 65% in size
#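 Readout is PINK1 immunofluorescence, quantified alongside mitochondrial, cell and nuclear markers by laser-scanning microplate cytometry. Cells from a stable line were exposed to compound titrations (5 concentrations) for 24 hours, with CCCP controls.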
# Numbers without * were called inactive; i = inactive; ? = inconclusive; nt = no result shown; [ ] = remark or other dose. Shown are actives, neighbours in structure and some others; about 5.8% of the full set was active somewhere. Unless noted, calls follow the shape of the dose curve; as a rule, active = well fitted curve in the direction sought with a large enough effect; inconclusive = small, poorly fitted or top-dose-only effect, or another doubt; inactive = no such curve, though single readings can be large; an effect the other way counts as inactive or inconclusive. Potency is read from the fitted curve at half-maximal effect.
SMILES,KB-3-1 tox,MCF10A rerep,SW480 rereplic,KB-V1 MDR tox,12-LOX inh,PINK1 expr mod
O=C(NC1CCCCC1)C(c1ccnc2ccccc12)n1c(=O)c(-c2ccccc2)nc2ccccc21 (stereo unspecified),18µM*,nt,nt,23µM*,-22%,nt
O=C1CCCC2=C1C(c1ccsc1)CC(=O)N2c1cccc(C(F)(F)F)c1 (stereo unspecified),nt,nt,nt,nt,5%,nt
CCOC(=O)c1cc2c(=O)n3cccc(C)c3nc2n(Cc2ccco2)c1=NC(=O)c1ccc(C)cc1,i,-1%,-8%,i,nt,6%
COC(=O)C1=C(N)N(c2ccccc2C(F)(F)F)C2=C(C(=O)CC(C)(C)C2)C1c1cccnc1 (stereo unspecified),nt,nt,nt,nt,2%,nt
CCS(=O)(=O)N1Cc2ccccc2CC1C(=O)Nc1nnc(SCc2ccc(F)cc2)s1 (stereo unspecified),i,?,?,4.1µM*,14%,0%
CCCCC(CC)C(=O)Nc1ccc(F)c(F)c1 (stereo unspecified),nt,nt,nt,nt,7%,nt
COc1ccc(N(C)S(=O)(=O)c2cccc(C(=O)Nc3ccc(N4CCOCC4)cc3)c2)cc1,?,16%,?,15µM*,-20%,4%
Cc1c2c(nc3nc4ccccc4n13)CC(C)(C)CC2=O,i,3%,-12%,15µM*,-1%,-1%[38.3 µM]
COCCn1nnnc1C(c1cc2cc(C)cc(C)c2[nH]c1=O)N1CCN(c2ccccc2F)CC1 (stereo unspecified),i,2%,1%,23µM*,?,0%[38.3 µM]
CC(NC(=O)c1nccnc1N)c1ccc(F)c(F)c1 (stereo unspecified),nt,nt,nt,nt,12%,nt
CN(Cc1ccc(F)cc1)c1ccc2ncc(Nc3cccc(O)c3)n2n1,nt,nt,nt,nt,21%[176 µM],nt
CCc1ccc(N=C2NC(=O)/C(=C/c3ccc(OCC(=O)O)c(OC)c3)S2)cc1,i,-3%,-3%,i,?,-2%
C=CCn1c(SCC(=O)Nc2ccc(Br)cc2)nc(O)cc1=O,i,nt,nt,i,3.2µM*,0%
CC(O)CNc1nc2c(c(=O)n(Cc3ccccc3)c(=O)n2C)n1Cc1ccccc1 (stereo unspecified),nt,nt,nt,nt,20%,nt
Cn1c(CCN2CCOCC2)nc2cc(NC(=O)COc3ccc([N+](=O)[O-])cc3)ccc21,i,9%,26%,i,-9%,0%
C[C@H](CO)N1C[C@H](C)[C@@H](CN(C)C(=O)Nc2ccc(C(F)(F)F)cc2)Oc2c(NC(=O)NC3CCCCC3)cccc2C1=O,?,3.3µM*,-46%,i,-10%,4%
CC(=O)N1CCN(c2ccc([N+](=O)[O-])c(-n3nc(-c4ccc(C)cc4)c4ccccc4c3=O)c2)CC1,nt,nt,nt,nt,-7%,nt
CCOC(=O)/C=C/C(=O)Nc1ccccc1-c1ccccc1NC(=O)/C=C/C(=O)OCC,?,5.8µM*,4.6µM*,i,-5%,20%
COc1ccc(-n2c(=O)c(CCC(=O)N(C)Cc3ccccc3C)nc3ccccc32)cc1,i,-19%,-8%,i,?,0%
COc1ccc(CNC(=O)Cn2nc(C(F)(F)F)c(Br)c2C)cc1,i,20%,-1%,i,63%,3%
N#Cc1ccccc1OCC(=O)NNC(=O)C1COc2ccccc2O1 (stereo unspecified),nt,nt,nt,nt,15%,nt
CCOc1ccc(CN(C)CC(O)COC(c2ccc(OC)cc2)c2ccc(OC)cc2)cc1 (stereo unspecified),?,18µM*,?,?,?,-4%
CCOC(=O)C1=C(C)N(C[C@@H]2CC[C@@H](Cc3ccc(-c4ccccc4)cc3)O2)C(=O)NC1c1ccc(SCc2ccco2)c([N+](=O)[O-])c1 (stereo partly specified),i,?,-1%,i,18µM*,0%
NC(=O)c1ccc(Cn2c(C(=O)c3ccc(Cl)cc3)c3ccccc3[n+]2[O-])cc1,i,11%,-20%,i,?,0%
Cc1cc(-c2ccc(C)c(S(=O)(=O)N3CCOc4ccc(Cl)cc43)c2)on1,i,nt,nt,i,-4%,1%
SMILES,KB-3-1 tox,MCF10A rerep,SW480 rereplic,KB-V1 MDR tox,12-LOX inh,PINK1 expr mod
CCCCN(Cc1ccccc1)c1ccc(C(=O)O)cc1NS(=O)(=O)c1ccc(C(C)=O)cc1,nt,nt,nt,nt,5.6µM*,nt
CC(C)NC(=O)C(=O)NCCc1c[nH]c2ccccc12,nt,nt,nt,nt,0%,nt
O=C(CSc1nnc(-c2cnccn2)n1-c1ccccc1)Nc1ccc2c(c1)OCO2,nt,nt,nt,nt,-7%,nt
O=C1C2C3c4ccccc4C(c4ccccc43)[C@@H]2C(=O)N1c1nc(-c2ccccc2)cs1 (stereo partly specified),i,-3%,-12%,21µM*,-16%,1%
CCNc1cc(S(=O)(=O)C(F)(F)F)ccc1N,?,19%,1%,23µM*,-8%,0%
CC(C)=CCC/C(C)=C/C=C/C(C)=C/C=C/C(C)=C/C=C/C=C(C)/C=C/C=C(C)/C=C/C=C(\C)CCC=C(C)C,nt,?,19µM*,nt,nt,nt
COc1ccc(C(=O)NCCSCc2ccccc2Cl)cc1OC,i,3%,-4%,i,50µM*,1%
CCONC(=O)COc1ccc(C#N)cc1,nt,nt,nt,nt,8%,nt
NC(=S)NNc1c(F)c(F)c(F)c(F)c1F,?,15µM*,14%,i,-30%,2%
O=C(/C(=C/c1ccc(Cl)cc1)c1nc2ccccc2o1)c1ccccc1,nt,nt,nt,nt,-8%,nt
CCCN1CCN(CCCNC(=O)c2ccc3c(c2)sc2nc(-c4ccc(OCC)cc4)cn23)CC1,18µM*,nt,nt,?,1%,-3%
CC1Cc2ccccc2N1C(=O)c1cc2sccc2n1Cc1ccc(F)cc1 (stereo unspecified),?,?,?,21µM*,53%,2%
Cc1csc(Sc2nc3c(c(=O)[nH]c(=O)n3C)n2CCCc2ccccc2)n1,?,9%,-15%,4.1µM*,0%,-2%
CN(C)C(=O)CO,nt,nt,nt,nt,2%,nt
COc1ccc(NC(=O)N2CCCC(c3nc(-c4ccc(OC)cc4)no3)C2)cc1 (stereo unspecified),i,18%,5%,i,-5%,0%
CCOC(=O)c1ccc(NC(=O)CCC2CCCC2)cc1,nt,nt,nt,nt,17%,nt
Cc1ccc2c(c1)c1c(n2CC(O)Cn2nc(C)c(Br)c2C)CCCC1 (stereo unspecified),?,23µM*,9%,21µM*,-20%,?
O=S(=O)(NCCCO)c1ccc(Cl)c2ccccc12,nt,nt,nt,nt,0%,nt
COc1cccc(C(=O)CSc2nc3ccccc3n2CC(=O)N2CCOCC2)c1,i,4%,-1%,21µM*,-23%,2%[38.3 µM]
C#CCNC(=O)c1cc(-c2ccccc2OC)c2cnn(C)c2n1,nt,nt,nt,nt,-1%[6.33 µM],nt
CC(C)(C)c1ccc(C2(C)NC(=O)N(Cc3ncc(-c4ccccc4)o3)C2=O)cc1 (stereo unspecified),nt,nt,nt,nt,-27%,nt
Cc1ccc(NC(=O)c2ccc(S(=O)(=O)NCc3ccco3)cc2)nc1,21µM*,?,21µM*,?,-27%,7%
